Screening results from PubChem BioAssay.
ATXN2 expr inh: Primary qHTS for Inhibitors of ATXN expression; HEK-293 ATXN2-luciferase reporter, luminescence, 24 h; 360,000 tested, 0.72% active; Potency, µM (top dose mostly 57 µM), for the others: top-dose activity change, negative = inhibition, actives largely listed as inhibitors; AID 1745845, 2022; also: % is scaled to controls: 0 for no effect and ±100 for the full control effect; nearly all actives have a fitted effect of over 55% in size
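qHTS (up to 57 uM final) was run with 24 h compound exposure of reporter cells at 37 °C. Each well was multiplexed: SteadyGlo luminescence measured ATXN2-luciferase expression after a fluorogenic Gly-Phe-AFC viability readout (25 uM final).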
HTT ATP protect: qHTS Multiplex Assay to Identify Dual Action Probes in a Cell Model of Huntington: Cytoprotection (ATP) | PC12 HTT-Q103 induced, cytoprotection, ATP luminescence, 40 h | Potency, µM (doses to about 56.4 µM), inactives show cytoprotection (ATP increase), hits mostly activators | 230,000 tested, 0.14% active | AID 1471, 2008; also: % of control where 0% means no effect; nearly all actives have a fitted effect of over 45% in size
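Cells were plated at 1500 per well in phenol red-free DMEM with 5% equine and 5% calf serum. Tebufenozide (100 nM final) and compounds were added, then ATPlite reagent, and luminescence was read.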
HepG2 tox: qHTS for Inhibitors of TGF-b: Cytotox Counterscreen; AID 588856, 2011; HepG2 CAGA-GFP viability, ATP luminescence, 18 h; 410,000 tested, 0.76% active; Potency, µM (series often up to 46.1 µM), for the others: top-dose activity change, negative = cytotoxicity, most hits filed as cytotoxic
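CellTiter-Glo luminescence gave cytotoxicity after 18 hours at 37 degrees C. The cells were HepG2 CAGA-GFP in 1% FBS DMEM, stimulated with 500 pg/mL TGF-beta after compound addition. %Activity was normalised to no-cell wells (complete cell-killing) and DMSO (no toxicity), and curves were fitted and classified.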
TGFb inhibitor: qHTS for Inhibitors of TGF-b | HepG2 CAGA-GFP TGF-b/SMAD3 reporter, GFP fluorescence, 18 h; TGF-beta stimulated, 500 pg/mL final | Potency, µM (titrated, usually from 46.1 µM), inactives show top-dose activity, negative = inhibition, hits mostly inhibitors | 410,000 tested, 1.2% active | AID 588855, 2011; also: % is scaled to controls: 0 for no effect and ±100 for the full control effect; nearly all actives have a fitted effect of over 65% in size
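Using HEPG2 CAGA-GFP reporter cells at 1000 cells/well, we pinned test compounds, stimulated with recombinant TGF-beta (500 pg/mL final) and measured total well GFP after 18 h.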
ATXN viability: Viability Counterscreen for Primary qHTS for Inhibitors of ATXN expression; S2 cells (HEK-293 line with an ATXN2-luciferase reporter) viability, CellTiter-Fluor protease fluorescence, 24 h; 400,000 tested, 0.49% active; Potency, µM (doses to about 56.7 µM), usual class: cytotoxic; also: nearly all actives have a fitted effect of over 40% in size
HTT aggregate: qHTS Multiplex Assay to Identify Dual Action Probes in a Cell Model of Huntington: Aggregate Formation (GFP) | PC12 HttQ103-GFP aggregates, Acumen cytometry, 40 h | Potency, µM (titrated, usually from 46.1 µM), for the others: at the top dose activity change, negative = inhibition, hits mostly inhibitors | 220,000 tested, 1.1% active; also: % is scaled to controls: 0 for no effect and ±100 for the full control effect; nearly all actives have a fitted effect of over 60% in size
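Steps: seed 1500 PC12 HTTQ103-GFP cells/well; add tebufenozide, 100 nM final; add compound titration; add ATPLite reagent; quantify GFP aggregates by laser scanning cytometry.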
* marks the source's active call; other numbers are inactive results; i = inactive; ? = inconclusive; · = no result given; ! = not confirmed by another sample; [ ] = another dose, or the depositor's remark. Compounds with a hit are over-represented: about 2.8% of the library has one in this group of screens. Calls follow the shape of the dose curve; as a rule, active = well fitted curve in the direction sought with a large enough effect; inconclusive = small, poorly fitted or top-dose-only effect, or another doubt; inactive = no such curve, though single readings can be large; an effect the other way counts as inactive or inconclusive. Potency is read from the fitted curve at half-maximal effect.

SMILES | ATXN2 expr inh | HTT ATP protect | HepG2 tox | TGFb inhibitor | ATXN viability | HTT aggregate
N#Cc1cccc(NC(=O)CSc2ccc3c4c(cccc24)C(=O)c2ccccc2-3)c1 | ? | -29% | -33% | 30% | ? | 7.9µM*
CCC(CO)Oc1cc(NCc2ccc(O)cc2)c2ncn(C(C)C)c2c1 (stereo unspecified) | 1% | · | 31% | 13% | i | ·
CCOC(=O)C1=C(C)N=C2SC(C)C(=O)N2C1c1cccc(F)c1 (stereo unspecified) | -4% | 25µM* | 6% | -4% | i | 5%
CC1(C)Cc2c(sc3c2c(=N)n(Cc2ccco2)c(=O)n3Cc2ccc(Cl)cc2)CO1 | -16% | -24% | 7% | -1% | i | 18µM*
COc1ccc2[nH]c3c(N4CCN(Cc5ccc6c(c5)OCO6)CC4)ncnc3c2c1 | 28µM* | -47% | -44% | ? | ? | 13µM*
CCN1CCc2c(sc(-n3cccc3)c2C(C)NC(=O)Nc2ccc(C(=O)OC)cc2)C1 (stereo unspecified) | · | · | -30% | 10µM* | · | ·
CCc1ccc2nc(N3CCC(C(=O)O)CC3)sc2c1 | 14µM* | · | 5% | 1% | i | ·
Cc1ccc(-c2nc(N=Nc3ccc(O)cc3)n[nH]2)cc1 | 0% | -6%[10 µM] | -40% | ? | ? | ?
CC(=O)n1nnc2ccccc21 | · | · | 4% | -15% | · | ·
COc1cc([N+](=O)[O-])cc(/C=N/NC(=O)C(C)Nc2cccc3ccccc23)c1O (stereo unspecified) | 20µM* | 22%[10 µM] | -45% | ? | ? | 13µM*
CCc1nnc(NC(=O)c2nc(S(=O)(=O)Cc3cccc(C)c3)ncc2Cl)s1 | ? | · | 22µM* | 11µM* | ? | ·
O=c1c2cc(Br)ccc2nc(-c2cccc(C(F)(F)F)c2)n1O | ? | -73% | 14µM* | ? | ? | ?
COc1cc2ccccc2cc1C(=O)OCC(=O)Nc1ccc(Br)cc1 | · | · | -6% | -1% | · | ·
Cc1c(C(=O)N2CCCCC2)sc2ncnc(NCCN(C)C)c12 | · | · | · | · | i | ·
Cn1c(N=Nc2ccccc2)nc2ccccc21 | 7% | · | 7.1µM* | -7% | i | -20%
Cc1cccc(-n2c(Cc3ccccc3)nnc2SCc2nc(-c3cccs3)no2)c1 | ? | · | -52% | 13µM* | ? | ·
COC(=O)C1=C(C(=O)OC)[C@@H]2N(C)c3ccccc3[C@@]23C[C@@H](C(=O)OC)N(S(=O)(=O)c2ccc4c(c2)OCCN4C)C3=N1 | · | -25%[10 µM] | · | · | · | ·
Cc1ccc(-c2nc(-c3ccccn3)no2)cc1[N+](=O)[O-] | ? | -40%[10 µM] | -54% | -37% | i | 2%[9.22 µM]
COc1cccc(/C=N\n2c(C)nnc2C)c1OC | 6% | -25% | -8% | -1% | i | -11%
C/C(CC1CC2=C(CC1(C)C)C(C)(C)CCC2)=N\NC(N)=S (stereo unspecified) | ? | -84% | 11µM* | 7.9µM* | · | -45%
COc1cccc(-c2nnc3sc(C4CCCCC4)nn23)c1 | 19% | ? | -28% | ? | i | 2µM*
O=C(NCCN1Cc2ccccc2OC(c2ccsc2)C1)c1ccc2[nH]ccc2c1 (stereo unspecified) | · | · | · | · | i | ·
CCCCc1nc2c(c3c1C[C@H](C)OC3)CN(C(=O)c1cccnc1)CC2 | · | 10%[10 µM] | · | · | · | ·
C=Cc1ccc(Cn2c(C(=O)O)c(CNCc3ccc(F)cc3)c3ccc(C)cc32)cc1 | ? | · | -107% | 13µM* | 18µM* | ·
Cc1ccc(C(C)C)c(OCc2ccc(C(=O)N/N=C/c3ccc(C(=O)O)cc3)cc2)c1 | · | -13%[10 µM] | 39% | 40% | i | 3%[9.22 µM]
SMILES | ATXN2 expr inh | HTT ATP protect | HepG2 tox | TGFb inhibitor | ATXN viability | HTT aggregate
O=C(COC(=O)c1ccc2ncsc2c1)NC(=O)C1CCCCC1 | · | · | 0% | -4% | · | ·
CCCN(CCC)S(=O)(=O)c1ccc(C(=O)Nc2nnc(-c3cc(OC)cc(OC)c3)o2)cc1 | ? | -3%[10 µM] | -30% | -4% | i | 6.3µM*
N/C(=N\S(=O)(=O)c1cc(C(F)(F)F)cc(C(F)(F)F)c1)c1ccc(Cl)cc1 | ? | 9%[10 µM] | -119% | 10µM* | ? | -8%[9.22 µM]
CN(CCO)c1cc(Sc2nc3ccccc3s2)c2nonc2c1[N+](=O)[O-] | 10µM* | -73% | -99% | ? | 14µM* | 5%
CNc1ccc(O)cc1 | · | -103% | · | · | · | ·
O=C1C(Nc2ccccc2)=CC(=O)c2ncccc21 | · | -187% | · | · | · | ·
O=C(Oc1ccc(Cl)c2cccnc12)c1cccc([N+](=O)[O-])c1 | -16% | -21%[10 µM] | -56% | 14µM* | i | -31%
Nc1c(Cl)ncnc1N/N=C/c1ccc2ccccc2n1 | 7.9µM* | 20%[0.074 µM] | -20% | 4.5µM* | 10µM* | ?
COc1ccccc1CNC(=O)c1cccc(-c2ccccc2OC)n1 | · | -67% | · | · | · | ·
CCCC(=O)N1CCN(c2ccc(NC(=O)c3cc4ccccc4o3)cc2Cl)CC1 | 14µM* | -30%[10 µM] | -9% | -12% | 18µM* | 11µM*
CC(=NNc1nc2ccccc2s1)c1ccncn1 | ? | · | -25% | ? | · | ·
Nc1ccccc1SC(CC(=O)c1ccccc1)c1ccccc1 (stereo unspecified) | · | · | -58% | ? | ? | ·
Cc1cc(C)nc(SCc2ccc(C(=O)N/N=C/c3cccc(O)c3O)cc2)n1 | ? | -36%[0.074 µM] | -17% | 0% | ? | -32%
Cc1nc2ccn(Cc3ccco3)c(=O)c2cc1C(=O)NCc1ccc(Cl)cc1 | · | · | -20% | 10µM* | · | ·
COc1cccc(CN2CCCC(c3nc(-c4ccncc4)ncc3-c3ccccc3C)C2)c1O (stereo unspecified) | · | · | · | · | i | ·
CCOc1cc(CNCCO)cc(Br)c1OCc1ccc(Cl)cc1Cl | 20µM* | -170% | 16µM* | ? | · | ?
